This is a sample that favours compounds with a hit; in the whole collection about 3.7% have one here.
Wnt bcat act – activators of Wnt/beta-catenin signaling; Wnt/beta-catenin reporter cell assay, activator, plate reader; activation, % at 9.35 µM; actives 1.2% (n = 300,000); AID 743398; in the data active means activation above about 30%, passing the limit was not always enough; inconclusive means no clear call, values can overlap the other calls;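 further: 0% = neutral control wells and 100% = positive control wells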
MLL AF4-AF9 inh – MLL-AF4/AF9 protein interaction inhibition | inhibition, % at 10 µM | AlphaScreen, biotin-AF4 peptide binding to FLAG-AF9 | AID 651704 | actives 0.47% (n = 350,000) | P42568;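 active means every replicate reaching a set inhibition limit, whatever the replicate mean, cut at about 25% in these data; inconclusive means mean inhibition reaches that limit but some replicates miss it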;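 further: 0% = plate neutral control median and 100% = total signal loss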
Target sequence (P42568 whole entry, looked up): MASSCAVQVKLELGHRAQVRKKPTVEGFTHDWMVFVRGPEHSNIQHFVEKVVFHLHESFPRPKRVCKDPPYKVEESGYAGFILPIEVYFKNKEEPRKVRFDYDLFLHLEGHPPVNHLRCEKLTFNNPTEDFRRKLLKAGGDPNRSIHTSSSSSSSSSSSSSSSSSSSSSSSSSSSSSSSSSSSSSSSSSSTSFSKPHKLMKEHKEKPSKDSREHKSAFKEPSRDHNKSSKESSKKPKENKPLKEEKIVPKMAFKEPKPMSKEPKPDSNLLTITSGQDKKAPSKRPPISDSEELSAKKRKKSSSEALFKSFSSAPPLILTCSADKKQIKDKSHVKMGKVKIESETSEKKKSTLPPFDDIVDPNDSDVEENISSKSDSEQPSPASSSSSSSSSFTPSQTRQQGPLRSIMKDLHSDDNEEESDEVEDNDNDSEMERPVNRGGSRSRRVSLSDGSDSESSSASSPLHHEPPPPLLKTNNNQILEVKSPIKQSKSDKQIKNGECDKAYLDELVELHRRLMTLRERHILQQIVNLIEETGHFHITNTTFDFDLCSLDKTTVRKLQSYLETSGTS
Ecoli rRNA inh – inhibitors of bacterial rRNA selective over humanized ribosomes | E. coli WT GFP vs humanized-ribosome RFP mutants, fluorescence, 24 h; hits give low values; DMSO median 0, no signal -100 | GFP signal change (wild-type ribosome), % (test concentration not listed) | actives 1.6% (n = 350,000);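 active means significant combined selectivity score with lowered wild-type GFP, culture density cut under 30%, mutant RFP and density less affected; inactive means any of these conditions unmet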
esBAF inh – inhibitors of esBAF chromatin remodeling in mouse ES cells | Bmi1-luciferase knock-in reporter, 24 h; 100% = twice the neutral-well signal | reporter increase, % at 12.5 µM | actives 2% (n = 350,000); in the data active means activation above about 40%; inconclusive means no clear call, values can overlap the other calls;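 further: 0% = median of the plate's neutral control wells and 100% = double that signal; a rise in the Bmi1 reporter signal indicates esBAF inhibition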
MITF TRPM1 HTS – increases MITF-driven TRPM1 promoter luciferase signal; activation, % at 12.5 µM; actives 0.75% (n = 300,000); SK-MEL-5 TRPM1-promoter luciferase, 24 h; % of positive control, neutral wells = 0;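 active means mean activation of at least 80% with every replicate also reaching 80%; inconclusive means mean reaches 80% but some replicate falls short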;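 further: 0% = neutral control wells and 100% = parthenolide positive control wells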
* = called active by the depositor; ? = inconclusive; · = no result shown.

SMILES	Wnt bcat act	MLL AF4-AF9 inh	Ecoli rRNA inh	esBAF inh	MITF TRPM1 HTS
CCC(CC)C1C(C#N)=C(N)Oc2cc(C)oc(=O)c21 (configuration not stated)	-4.7	1.8	-12.8	-2.4	-4.1
O=c1oc(-c2ccc(O)c(O)c2)cc2cccc(O)c12	3.0	0.3	-25.4	63.9*	35.1
C[C@@H]1CN([C@H](C)CO)C(=O)c2cccc(NC(=O)C3CCCCC3)c2O[C@H]1CN(C)Cc1ccc(C(=O)O)cc1	·	-2.0	4.2	-1.5	·
COc1ccccc1-c1ccc2c(c1)O[C@@H](CN(C)C(=O)Nc1cccc(F)c1)[C@@H](C)CN([C@@H](C)CO)S2(=O)=O	·	1.2	-4.1	5.6	·
CC1=C([N+](=O)[O-])C(c2ccccc2)C2=C(N1)c1ccccc1C2=O (configuration not stated)	-21.3	·	·	-3.0	·
Cc1cccc(NC(=O)CC2C(=O)NCCN2C(=O)Nc2ccc(Cl)cc2)c1 (configuration not stated)	-0.1	1.3	-31.7*	-21.6	-7.7
CC(C)(C)OC(=O)N1O[C@H]2C=C[C@@H]1C2	-2.0	-1.9	5.0	·	·
Cc1cccc(C=NOCCc2ccccc2)n1	-1.4	0.4	4.5	65.8*	72.6
Cc1c(Cl)cccc1NC(=S)N(Cc1cccs1)C1CCCC1	-0.5	1.6	-21.8*	·	-5.8
CC(C)(C)n1nc2c(c1NC(=O)c1ccc(C(F)(F)F)cc1)CS(=O)(=O)C2	-0.7	-3.5	-0.1	-5.2	2.9
O=C1CSc2ccc(C(=O)NCCC3=CCCCC3)cc2N1	19.1	·	·	50.4*	30.0
O=c1cc(O)c(-c2ccc(Cl)cc2)c(Cl)[nH]1	1.9	5.1	-10.1	3.7	-17.3
O=C(COC(=O)c1ccccc1SCC(=O)N1CCCC1)Nc1ccccc1	-0.9	-1.6	-6.1	5.9	-5.3
CCOc1ccc(N2C(=O)c3ccccc3C2=O)cc1	·	·	·	43.2*	7.1
CC(=O)N1CC2(C1)[C@H](c1ccccc1)[C@@H](CO)N2Cc1ccccc1F	·	·	1.3	·	·
O=C(N/N=C/c1ccco1)c1ccc2nc[nH]c2c1	-0.1	0.3	39.0	-3.9	·
Cc1ccc(NCCC(=O)c2cccs2)cc1	-0.2	0.9	-1.8	64.2*	71.6
O=C(Nc1ccc(F)cc1)Nc1ccc(N2CCOCC2)c2nonc12	13.9	-2.2	3.2	·	93.9*
c1ccc(-c2noc(C34CC5CC(CC(C5)C3)C4)n2)cc1	·	·	·	·	17.1
COc1nc(-c2ccccc2)ccc1-c1noc(-c2ccco2)n1	·	·	·	76.2*	·
CCc1nnc(NS(=O)(=O)c2ccc(N/C=C\C(=O)c3cccc(OC)c3)cc2)s1	-1.6	-0.7	-2.7	·	12.0
COc1cccc(NC(=O)CC(=O)c2ccccc2)c1	33.1*	-10.5	2.4	?	79.6
CC1=CC(=O)C=CC1(C)C(Cl)Cl (configuration not stated)	·	·	·	1.0	6.0
CCNc1nc(NCC)nc(N/N=C/c2ccc(OC)cc2)n1	-0.4	1.0	10.2	·	·
C[C@@H]1CCCCO[C@H](CN(C)S(=O)(=O)c2cn(C)cn2)[C@@H](C)CN([C@@H](C)CO)C(=O)c2cc(NC(=O)Nc3ccc4c(c3)OCO4)ccc2O1	·	6.4	-1.3	39.7	·
SMILES	Wnt bcat act	MLL AF4-AF9 inh	Ecoli rRNA inh	esBAF inh	MITF TRPM1 HTS
OC[C@H]1OC(Nc2ccc(N=Nc3ccccc3)cc2)[C@@H](O)[C@@H](O)[C@@H]1O (some centres not stated)	16.5	5.1	-14.6	·	·
O=C(NC1=NN(c2ccccc2)CC1)Nc1ccccc1F	?	0.9	-32.4*	·	26.7
Cc1ccc(S(=O)(=O)NN2C(=O)/C(=C/c3cccs3)SC2=S)cc1	4.2	-4.1	-34.2*	-2.7	-8.0
O=C(c1ccoc1)N1CCCC(CO)(CCCc2ccccc2)C1 (configuration not stated)	17.7	1.0	-2.9	0.0	0.5
CCC(CO)Oc1cc(NCc2cccnc2)c2ncn(C(C)C)c2c1 (configuration not stated)	-2.4	·	·	-1.4	-34.8
O=C(NC(=S)Nc1ccccn1)c1ccc(-c2ccccc2)cc1	-0.9	1.9	-7.3	·	116.5*
O=C(c1ccco1)n1nc(-c2ccco2)nc1SCc1ccccc1	22.1	·	·	44.9*	36.7
Cc1ccc(C2=NNC(c3cccc(F)c3)S2)cc1 (configuration not stated)	6.3	0.1	·	·	-19.5
CNC[C@H]1Oc2c(NC(=O)c3ccncc3)cccc2C(=O)N([C@@H](C)CO)C[C@H]1C	·	3.4	-0.6	-1.7	·
Cc1cc(Cl)n2ncc(-c3ccccc3)c2n1	-2.8	3.1	-32.5*	47.8*	·
O=S(=O)(Nc1nc2ccccc2nc1NCC1CCCO1)c1cccc(Cl)c1 (configuration not stated)	-1.5	-12.4	-23.8*	-2.3	4.7
O=C(CC1C(=O)NCCN1C(=O)Nc1ccc(Cl)cc1)Nc1ccc(F)cc1 (configuration not stated)	-2.7	-30.5	-8.6	-5.3	5.9
Cc1ccc(-c2cnc3c(c2)C(=O)N([C@@H](C)CO)C[C@H](C)[C@H](CN(C)C(=O)Cc2ccncc2)O3)cc1	·	-1.2	0.1	2.0	·
O=C(CN1CCOCC1)N1CC[C@@H]2[C@H]1c1cc(-c3ccccc3)ccc1N[C@@H]2CO	·	1.3	2.6	3.0	·
C=CCn1c(-c2ccccc2)c[nH]c1=S	42.5*	·	·	64.5*	65.3
Brc1ccc(-c2nnc(-c3ccco3)o2)cc1	·	·	·	59.5*	?
O=C(C[C@@H]1CC[C@@H]2[C@H](COC[C@@H](O)CN2CC2CCCC2)O1)NCC1CC1	·	-4.3	-0.7	·	·
COc1ccc(C#Cc2ccc([C@H]3[C@H](CO)N4CCCCN(Cc5ccccc5F)C[C@@H]34)cc2)cc1	·	32.0*	-50.7	-7.4	·
COc1ccc(C(=O)NCC2CCN(C(=O)C(=O)c3cc4ccccc4o3)CC2)c(OC)c1	-2.7	-10.5	-13.2*	·	·
O=C(c1ccco1)N1CCN(c2ccc(Cl)c(Cl)c2)CC1	12.0	·	·	44.4*	57.0
CCOc1nc(NC(C)C)nc(NC(C)C)n1	-2.7	·	·	-4.9	-4.2
Cc1cc(/C=C2\SC(=S)N(Cc3ccco3)C2=O)c(C)n1-c1cccnc1	·	·	·	43.4*	·
C[C@@H]1CN([C@H](C)CO)C(=O)c2cc(C#C[C@@H](C)O)cnc2O[C@@H]1CN(C)CC1CCOCC1	·	-2.8	13.3	-1.0	·
c1ccc(-c2cc3nccc(-c4ccccn4)n3n2)cc1	19.0	-1.5	-29.5	·	126.7*
COc1ccc(/C=C/C(=O)c2c(C)nc3ccccn23)cc1	·	·	·	69.4*	·
CN(C)c1ccc(NC(=O)c2ccc3nsnc3c2)cc1	·	·	·	10.9	67.2
CCOc1ccc(NC(=O)NC2CCCCCCC2)cc1	-0.4	-3.7	4.1	59.0*	77.1

High-throughput results (PubChem)
